“And” between values parts separate entries of the source, which are not always exact repeats. Equal entries are not always repeated. The panel holds about 83,000 compounds, 20% with a hit somewhere; the sample as a whole holds those more often.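 In brief: 96-well plates, 48 h treatment, single concentration, percent growth endpoint.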 The source made the active and inactive calls. The calls were made as follows: active = growth percent below 10; inactive = the rest.
These compounds were tested on NCI-H460 lung (assay: NCI-60 one-dose screen, 48 h (100 = growth as untreated, 0 = no growth, -100 = all killed)). Conditions: 10 µM unless noted.

Structure (SMILES)	growth
CCCCNC(=O)c1ccccc1C	105% (inactive)
CC1(C)CC(=O)NC1=O	108% (inactive)
COc1ccc(C(=O)C(O)c2ccc(OC)cc2)cc1 (centres undefined)	104% (inactive) and 105% (inactive)
COc1ccc2nccc(Cl)c2c1	109% (inactive)
O=C(c1ccccc1)C1(Br)CCCCC1	105% (inactive)
CN(C=O)c1ccccc1	102% (inactive)
CCOCCC(=O)O	102% (inactive)
Cc1cc2ccccc2c2cc3ccccc3cc12	89.2% (inactive)
CS(=O)(=O)OCC1NC(=O)C(COS(C)(=O)=O)NC1=O (centres undefined)	102% (inactive) and 95.9% (inactive)
Clc1ccc(/C=C/c2ccc3ccccc3n2)cc1	8.45% (active) and 86% (inactive) and 81.1% (inactive)
CCOC(=O)C1=CC(=O)CC(C)(C)O1	107% (inactive) and 109% (inactive)
CC(=O)Oc1cc(C)c(OC(C)=O)c(C)c1C	105% (inactive)
COc1ccc(/C=N/Nc2nc3ccccc3s2)cc1	97.3% (inactive)
CC1CCC(=O)N1c1ccc(N)cc1 (centres undefined)	106% (inactive)
Cc1ccc(N)cc1S(=O)(=O)O	109% (inactive) and 107% (inactive)
CCOC(C)=N	114% (inactive)
O=C(c1ccc(Cl)cc1)C1C(c2ccccc2)C1[N+](=O)[O-] (centres undefined)	104% (inactive)
CC(CN(C)C)CN1c2ccccc2Sc2ccccc21 (centres undefined)	95% (inactive) and 94.3% (inactive) and 93.5% (inactive)
CCCC(=O)OCC(COC(=O)CCC)OC(=O)CCC	101% (inactive)

Source: PubChem BioAssay (NCI)
